# Hits are enriched below; roughly 12% of the tested compounds scored in any of these assays.
# NS1 inh: qHTS Assay for Inhibitors of Influenza NS1 Protein Function | actives 0.4% (n = 270,000) | Potency, µM (highest dose often 46.1 µM); also: actives are rising curves; nearly all actives have a fitted effect of over 50% in size
#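 Compounds were scored for reversing the slow growth caused by influenza A NS1 in S. cerevisiae, measured by optical density at 600 nm. Assay medium contained 2% galactose at pH 6.0; NS1-free yeast of the same strain were the positive control.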
# Cycloheximide cs: Cycloheximide Counterscreen for Small Molecule Inhibitors of Shiga Toxin; max response, %; AID 2314, 2010; actives 12% (n = 300,000); cell reporter, cycloheximide protein synthesis inhibition counterscreen; in the data active = max response mostly above about 13%, no sharp cut-off; inactive = mostly below about 14%; also: read at 38.3 µM for the half of the compounds with a filed dose
# SARS PLP yeast: qHTS of Yeast-based Assay for SARS-CoV PLP; S. cerevisiae expressing SARS-CoV PLpro, growth rescue; Potency, µM (titrated, usually from 32.9 µM), hits mostly activators; actives 0.19% (n = 330,000); AID 485353, 2010; also: nearly all actives have a fitted effect of over 55% in size
# Shiga toxin inh: A qHTS for Small Molecule Inhibitors of Shiga Toxin; Vero cells, Shiga toxin protein synthesis inhibition reporter; actives 9.2% (n = 290,000); inhibition, % at 38.7 µM; AID 2315, 2010; in the data active = inhibition mostly above about 28%, no sharp cut-off; inactive = mostly below about 43%
# Numbers stand for hits; . = inactive; ? = inconclusive; / = not tested or not shown; + = active, no number. Unless noted, calls follow the shape of the full dose curve.
SMILES,NS1 inh,Cycloheximide cs,SARS PLP yeast,Shiga toxin inh
O=C(NC1CCCCC1)C(c1ccccc1)N(C(=O)c1csnn1)C1CC1 (centres undefined),.,.,.,.
O=C(Cc1cccs1)NCc1ccc(Cl)cc1,.,15.1,.,.
CCn1nnnc1NC(=O)c1cc(Cl)c(OC)c(Cl)c1,.,.,.,.
CCC(=O)Nc1cccc(-c2cn3ccccc3n2)c1,.,18,.,45
CC(C)Cc1nnc(NC(=O)CCC(=O)N2CCN(c3ccccc3F)CC2)s1,.,.,.,.
O=C1/C(=C\c2ccc3ccccc3c2)CCCc2ccccc21,.,60,.,73
Clc1ccc(-c2nnc(SCc3ccon3)o2)c(Cl)c1,.,36.5,.,60.6
CCc1nnc(NC(=O)Cc2sc(C)nc2-c2ccc(C)cc2)s1,/,.,.,.
C/C(CC(=O)NC1CCCCC1)=N\NC(=O)c1ccccc1C,.,.,.,63
CCc1ccc(NC(=O)N(C2CCCCC2)C(C)c2cccnc2)cc1 (centres undefined),.,33,.,.
CC(C)NC(=O)NC(=O)COC(=O)Cc1c(F)cccc1Cl,/,.,.,.
Cc1ccc(CN2CCN(/N=C/C(Br)=C\c3ccccc3)CC2)cc1,.,.,.,.
Cc1c(/C(O)=C2\C(=O)C(=O)N(CCN(C)C)C2c2cccs2)cnn1-c1ccccc1 (centres undefined),.,19,.,.
COc1cccc(CNC(=O)C2CCC(=O)N(C3CC3)C2)c1OC (centres undefined),.,.,.,.
COC(=O)c1sccc1NC(=O)CC1C(=O)NCCN1C(=O)c1ccccc1 (centres undefined),.,13.4,.,.
Cc1nnc(SCC(=O)Nc2c(C)n(C)n(-c3ccccc3)c2=O)n1Cc1ccccc1,.,.,.,.
CCOc1cccc(C(=O)Nc2cccc(C(C)=O)c2)c1,.,40,.,68
CN1CCC(=NNC(=O)C(=O)Nc2ccccc2F)CC1,/,.,.,.
CCCN1CCC(Oc2cccc(C(=O)NCCc3ccccc3)c2)CC1,?,56,/,72
COC(=O)c1sc(N2C(=O)C(O)=C(C(=O)c3ccc(C)o3)C2c2ccc([N+](=O)[O-])cc2)nc1C (centres undefined),.,39,.,69
C/C(=N\NC(=O)CC(C)C)c1ccc(N2CCCCC2)cc1,.,26.1,.,71.5
O=C(c1ncc[nH]1)c1ccccc1C(=O)N1CCOCC1,.,.,.,.
Clc1ccc(CO/N=C2\CCCc3nonc32)cc1,.,27,.,.
c1ccc2c(c1)nnn2-c1ncnc2sc3c(c12)CCCC3,.,14,.,.
CCc1nnc(NC(=O)c2ccc(OC)cc2OC)s1,.,38,.,66
SMILES,NS1 inh,Cycloheximide cs,SARS PLP yeast,Shiga toxin inh
O=[N+]([O-])c1cccnc1Oc1ccc(OCc2ccccc2)cc1,.,63,.,61
N/C(=N\N=C/c1ccc(F)cc1)N/N=C\c1ccc(F)cc1,.,11,.,.
CC(=O)Nc1ccccc1C(=O)OCc1ccc(C(=O)c2ccccc2)cc1,.,24,.,.
Cc1ccccc1-n1c(C)nnc1SCC(=O)N(C)C1CCS(=O)(=O)C1 (centres undefined),/,.,.,.
Cc1ccc2cccc(NC(=O)c3ccc(Br)o3)c2n1,.,.,.,.
CN(C)S(=O)(=O)c1ccc(C(=O)NNC(=O)c2ccccc2-n2cccc2)cc1,/,/,.,/
CNC(=O)c1ccc(=O)n(Cc2cccc(C(F)(F)F)c2)c1,.,.,.,.
COc1ccc(CNC(=O)c2ccc(CNc3c(NC4CCCCC4)c(=O)c3=O)cc2)cc1,.,46,.,.
Cc1c(Br)c([N+](=O)[O-])nn1CC(=O)Nc1c(C)n(C)n(-c2ccccc2)c1=O,.,.,.,.
COc1ccc2sc(NC(=O)CC(C)C)nc2c1,.,39,.,94
CC(=O)c1ccc(NC(=O)CSc2ccc(-c3sc(C)nc3C)nn2)cc1,.,13,.,.
COc1ccc(CCN(C)C(=O)CCc2nnc(-c3ccccc3)o2)cc1OC,.,59,.,65
CCOc1ccc(CONS(=O)(=O)c2ccc(NC(C)=O)cc2)cc1Cl,.,.,.,.
N#CCc1ccc(C(=O)c2ccccc2)s1,.,18,.,.
Cc1ccc([N+](=O)[O-])cc1NC(=O)c1ccc2c(c1)OCO2,.,.,.,.
O=C(O)Cc1ccc2ocnc2c1,.,.,.,.
CSc1nsc(SCC(=O)Nc2ccc3c(c2)OCCO3)n1,.,41.4,.,.
Cc1ccc(S(=O)(=O)N2CCOC2CNC(=O)C(=O)NCCN2CCOCC2)cc1 (centres undefined),.,.,.,.
COC(=O)C1C(c2ccc(OC)cc2)C(C(=O)OC)S(=O)(=O)C(CCN2CCCCC2)S1(=O)=O (centres undefined),/,.,.,.
Oc1ccc(/C=N/Nc2cccc3cccnc23)c(O)c1,?,59,.,102
CCc1ccc(/C=N/NC(=O)c2cc(C3CC3)nc3ccccc23)s1,.,.,.,.
CCc1ccc(Nc2nc(C)cc(C)n2)cc1,.,52.6,.,52.4
CCOC(=O)c1ccc(NC(=O)Nc2cc(C)on2)cc1,.,32,.,39
O=C(Nc1ccc(N2CCOCC2)c(Cl)c1)c1ccc(Br)o1,.,79.2,.,109.6
CCSC1=NCCN1C(=O)Cc1ccc(-c2ccccc2)cc1,/,.,.,.
SMILES,NS1 inh,Cycloheximide cs,SARS PLP yeast,Shiga toxin inh
O=C(N/N=C/c1cccc(OCc2ccccc2)c1)c1ccc(Br)cc1,.,.,.,.
O=C(COc1ccc(-c2nnco2)cc1)NC1CCCc2ccccc21 (centres undefined),.,.,.,.
CCC(=O)Nc1cccc(-c2cn3cccc(C)c3n2)c1,.,39,.,54
Cc1nc2ccccc2nc1N1CCCC1,.,.,.,39.7
Cc1cc(=O)oc2cc(Nc3ccccc3)ccc12,.,59.9,.,54.8
COC(=O)c1ccc(NC(=O)c2cccc(C)c2)cc1,.,19,.,.
CCNC(=O)c1sc(-c2ccccc2)nc1C,.,45,.,66
COc1ccc2nc3cc(Cl)ccc3c(Nc3cc(C(C)C)c(O)cc3C)c2c1,.,.,.,27.1
Cc1ccc(Nc2ncnc(-n3cccc3)n2)cc1Cl,.,32,.,80
CCCOc1ccc(S(=O)(=O)N2C(=O)CC(=O)N(Cc3ccc(OCC)cc3)C2=O)cc1,.,.,.,.
Cc1cccc(C(=O)NCc2ccco2)c1,.,.,.,/
Cc1ccc(NC(=O)CSc2ccc(C(N)=O)cc2[N+](=O)[O-])cc1,.,.,.,43.1
CNc1ccc(C2(O)C(=O)c3ccccc3C2=O)cc1,.,.,.,.
CCN(C(=O)CN1C(=O)S/C(=C\c2cccc(OC)c2)C1=O)C1CCS(=O)(=O)C1 (centres undefined),.,.,.,.
O=C(NCc1cccc(C(F)(F)F)c1)N1CCN(C(=O)c2ccccc2)CC1,/,/,.,/
